Measured values reported in the supplement of paper PMC6555819.

Columns and labels:
Experiment in all cases: PBM binding z-score (relative to random genomic background probes); higher = stronger binding; sequences stand for … in GC…GCGATTGACAGCGTAGAATGAAGG
[1] = system: PPARg:RXRa DBDmut IVT, anti-RXR (DBD mutation: RXRa K156A/R161A, NR concentration 270 nM, RXRa partner concentration 90 nM)
In short: (§1)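 For binding z-scores, the reference was random background probes on custom Agilent 4×180K protein-binding microarrays. These arrays were incubated 1 h with ligand-free nuclear receptor dimers in PBS pH 7.4, 2% milk, 0.02% Triton X-100, 1 mM DTT, 0.2 mg/mL BSA and 0.4 mg/ml salmon testes DNA. Fluorescence was scanned after antibody detection of each partner (one per run) and regression-normalized.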

[2] = system: PPARg:RXRa IVT, anti-PPARg (NR concentration 270 nM, RXRa partner concentration 90 nM)
In short: as §1

[3] = system: PPARg DBDmut:RXRa IVT, anti-PPARg (DBD mutation: PPARg1 K132A/R137A, NR concentration 270 nM, RXRa partner concentration 90 nM)
In short: as §1

[4] = system: PPARg DBDmut IVT, anti-PPARg (DBD mutation: PPARg1 K132A/R137A, NR concentration 270 nM)
In short: as §1

[5] = system: PPARg homodimer (NR concentration 180 nM)
In short: as §1

[6] = system: PXR:RXRa (NR concentration 270 nM, RXRa partner concentration 90 nM)
In short: as §1

[7] = system: PXR homodimer (NR concentration 270 nM)
In short: as §1

[8] = system: RARa:RXR (NR concentration 270 nM, RXRa partner concentration 90 nM)
In short: as §1

[9] = system: RARa homodimer (NR concentration 270 nM)
In short: as §1

[10] = system: RARb:RXRa (NR concentration 270 nM, RXRa partner concentration 90 nM)
In short: as §1

Sequence	PBM binding z-score [1]	PBM binding z-score [2]	PBM binding z-score [3]	PBM binding z-score [4]	PBM binding z-score [5]	PBM binding z-score [6]	PBM binding z-score [7]	PBM binding z-score [8]	PBM binding z-score [9]	PBM binding z-score [10]
CCTACTGGGCCAAGGGTCATTGATTCCAATGCTC	3.29	5.63	0.63	-0.667	1.67	3.15	-0.275	3.87	0.1	3.06
CCTACTGGGCCAAGAAGGTCATTGATGCCGATAA	3.62	3.76	-1.15	-1.07	1.85	3.13	1.54	3.23	0.531	2.76
GCATATAGGTAAAACAAGGTGAAAGTCCGATTGT	3.96	3.34	0.889	0.508	0.332	0.851	-0.261	1.85	-0.0924	0.432
CCTCGGAGGACAGAAGGTCAGAGCTGTCCGCTTT	0.195	-0.199	-1.36	-1.28	1.06	1.35	-0.13	1.93	0.441	2.89
GCTGCTAGGTCAGGTTTGTCAGCTAACGGGTACG	3.26	1.92	-0.625	-0.587	0.518	0.229	-0.27	0.51	-0.0516	2.95
TCTTGTATATCAAGCAGGTTAAGAAAGCCTGAGT	1.41	0.503	0.561	1.48	0.514	0.624	0.331	0.805	0.189	0.615
CCTACTGGGCCACGAAAGGTCATTGAATCAGTGA	5.88	5.52	0.0728	-0.421	2.53	5.09	1.26	5.07	0.674	4.03
ATCTATAGGTAAAGATAGTTCAGTGAATGCAAAT	1.2	1.29	0.937	1.26	0.82	1.65	0.751	0.916	0.797	0.78
ACTAGCAGTCCAAGGGTCACTCAAGATTAGTCCG	-0.304	1.77	0.198	-0.0845	1.69	3.03	0.168	3.39	-0.132	3.35
GGAACGAGGGCTAAGTTGATAGCATCTGTCGACG	0.209	0.114	0.146	-0.476	-0.2	-0.47	-0.382	-0.0692	-0.234	0.086
CGTCCAAGGTCAAGGTCAGTGCAAGAGACTCGAA	3.72	4.78	-0.258	-0.287	3.45	5.43	2.22	5.21	1.13	5.62
GGAACGAGTGCATTCGAGTTGATAGCATGGCGAT	-0.308	-0.6	-1.05	-0.767	-1.32	2.91	3.49	-0.0398	-1.2	-0.311
CCGAGTAGGTTATGGGGCATCCAGGCAACGGTGA	2.41	3.47	0.134	-0.392	0.993	-0.0112	-0.414	0.287	0.0576	0.965
CCTGCTATGTCATGGTCAGCTAATCTACAGTATG	0.893	0.445	0.205	0.546	-0.0268	-0.217	-0.359	-0.187	-0.218	0.913
TTACCAAGGTGAAGGTCGCTGATCCCTCTGTAGA	1.76	3.41	-0.525	-0.735	0.05	0.966	-0.523	1.56	-0.643	2.5
TAGCCTAGGTTATTCAGGGGCCAGTATAGAAAGC	0.707	0.703	0.674	-0.312	-0.0619	0.0716	-0.463	0.719	-0.306	1.13
TCGAGTAGGTTACCCATGGGGCATTCAGCTTTCT	2.81	2.66	-0.222	-0.778	-0.0262	0.0585	-0.728	0.457	-0.95	0.891
TCTAGTTGGTCACGAAGGTCACACACGACGGGTA	2.83	4.36	1.5	1.16	3.64	3.95	1.05	4.14	2	4.01
ATATGTAGGTTACATCCGGGTCACTCAGGCTATG	7.65	7.47	3.76	3.51	2.34	3.29	1.26	3.74	0.95	2.41
CGTATTAGTTGACCATAAGGGCAACCGAAGCTCG	0.0759	0.784	0.0678	-0.147	1.44	0.388	0.0683	0.881	0.774	1.26
ACTATCAGTTGAGACGAGGGCAACCGATAGGTTG	-0.519	0.218	-0.42	-0.235	0.148	1.44	-0.0291	0.7	-0.128	0.903
ACAGACACGTGAGTGAAGGTAACTCAGCTGGACG	-0.453	-0.172	-0.0263	0.112	-0.539	-0.408	-0.777	-0.0459	-0.522	-0.255
ATCGAAAGGTCGAGGTGAGTGTAGAGAAAGGGAA	0.382	2.47	0.918	-0.292	2.56	3.28	0.73	3.41	1.1	3.97
GGTACAGGGTCAAGGCCAGAGTACGCGTATTGAT	1.42	3.96	0.368	0.441	2.35	3.98	0.674	4.77	0.889	4.63
ATACTAAGGTGATCGTGAGGTCGTTGATACTAAC	1.4	1.73	0.74	1.39	1.65	3.74	1.93	2.88	0.716	1.77
